The panel holds about 83,000 compounds, 20% with a hit somewhere; the sample as a whole holds those more often.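 How to read the values: 0–100, growth inhibition (40 = 60% inhibited); 0, no net growth; -100 to 0, cell death (-40 = 40% of starting cells died; -100 = all dead).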 The source made the active and inactive calls. Rule for the calls: active = growth percent below 10; inactive = the rest.

This experiment has as its system MOLT-4 leukemia. Nature of the experiment: NCI-60 one-dose screen, 48 h (100 = growth as untreated, 0 = no growth, -100 = all killed). Conditions: 10 µM unless noted.
As for `COC(=O)CCCCCCCCC1(C)C=CC(C(C)O)=CC1` (stereo not drawn), the growth was 97.8% (inactive).

As for `COc1ccc(-c2nn(Cc3ccccc3)c3c2-c2oncc2CC3)cc1OC`, the growth is 67.2% (inactive).

With `COc1ccc(CNC(=O)COc2ccc(/C=N/Nc3nc4ccccc4s3)cc2)cc1`, the growth was 76.5% (inactive).

Values taken from PubChem BioAssay (NCI).
